Experiments:
Assay in all cases: DAPPL (digital affinity profiling via proximity ligation, sequencing); 10 mM Tris-HCl pH 7.5, 50 mM NaCl, 1 mM DTT, 4% glycerol, room temperature, 30 min; GST-TFs on glutathione beads, 16-mer random dsDNA library, 0.1% formaldehyde crosslink after washing; high values mean tight binding
Settings in all cases: protein: recombinant; tags: N-terminal GST; dsDNA, one strand shown
[1] = target: ETV1 (Homo sapiens, UniProt P50549 1-477)
Method in brief: (§1)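 After expression in yeast as GST fusions, human transcription factors were bound to glutathione beads, DNA-barcoded and mixed with a tag-only sample. The pools were incubated with 200 nmole of a 16-mer random double-stranded DNA library in Tris/NaCl/DTT/glycerol buffer (30 min, room temperature), washed and crosslinked with 0.1% formaldehyde. Proximity ligation with BsaI/T4 ligase ran for 1 h at 37 °C, before PCR amplification and sequencing on an Illumina NextSeq500. Binding signal is a hexamer's read frequency for a factor divided by its frequency for the tag-only sample.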

[2] = target: T1, ERF (Homo sapiens, UniProt P50548 1-548)
T1 sequence: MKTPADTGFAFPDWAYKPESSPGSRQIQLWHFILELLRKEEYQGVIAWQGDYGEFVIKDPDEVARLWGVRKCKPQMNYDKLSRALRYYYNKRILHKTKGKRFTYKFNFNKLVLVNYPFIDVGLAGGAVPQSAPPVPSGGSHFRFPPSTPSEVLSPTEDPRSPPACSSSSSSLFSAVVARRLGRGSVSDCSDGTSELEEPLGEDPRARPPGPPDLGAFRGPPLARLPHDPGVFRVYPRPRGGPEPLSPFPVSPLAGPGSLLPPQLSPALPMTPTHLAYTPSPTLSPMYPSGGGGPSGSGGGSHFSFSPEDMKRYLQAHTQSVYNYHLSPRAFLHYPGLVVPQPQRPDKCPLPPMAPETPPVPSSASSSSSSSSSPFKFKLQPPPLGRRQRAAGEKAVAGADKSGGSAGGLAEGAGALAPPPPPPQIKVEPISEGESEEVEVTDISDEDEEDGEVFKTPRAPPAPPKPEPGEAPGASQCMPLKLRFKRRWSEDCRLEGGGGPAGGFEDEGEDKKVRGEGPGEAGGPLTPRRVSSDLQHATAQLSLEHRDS
Method in brief: as §1

[3] = target: T2, ETV3L (Homo sapiens, UniProt Q6ZN32 1-361)
T2 sequence: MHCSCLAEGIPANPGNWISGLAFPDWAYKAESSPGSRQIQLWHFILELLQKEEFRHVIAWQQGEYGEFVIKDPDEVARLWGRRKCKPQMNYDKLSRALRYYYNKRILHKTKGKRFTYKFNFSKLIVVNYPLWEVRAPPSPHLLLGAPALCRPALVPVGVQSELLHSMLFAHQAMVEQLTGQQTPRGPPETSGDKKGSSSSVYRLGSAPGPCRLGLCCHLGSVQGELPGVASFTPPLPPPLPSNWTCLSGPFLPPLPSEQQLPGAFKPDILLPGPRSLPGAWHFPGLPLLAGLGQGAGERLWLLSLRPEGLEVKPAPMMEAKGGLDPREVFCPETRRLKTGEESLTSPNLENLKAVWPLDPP
Method in brief: as §1

[4] = target: T3, ETS2 (Homo sapiens, UniProt P15036 1-469)
T3 sequence: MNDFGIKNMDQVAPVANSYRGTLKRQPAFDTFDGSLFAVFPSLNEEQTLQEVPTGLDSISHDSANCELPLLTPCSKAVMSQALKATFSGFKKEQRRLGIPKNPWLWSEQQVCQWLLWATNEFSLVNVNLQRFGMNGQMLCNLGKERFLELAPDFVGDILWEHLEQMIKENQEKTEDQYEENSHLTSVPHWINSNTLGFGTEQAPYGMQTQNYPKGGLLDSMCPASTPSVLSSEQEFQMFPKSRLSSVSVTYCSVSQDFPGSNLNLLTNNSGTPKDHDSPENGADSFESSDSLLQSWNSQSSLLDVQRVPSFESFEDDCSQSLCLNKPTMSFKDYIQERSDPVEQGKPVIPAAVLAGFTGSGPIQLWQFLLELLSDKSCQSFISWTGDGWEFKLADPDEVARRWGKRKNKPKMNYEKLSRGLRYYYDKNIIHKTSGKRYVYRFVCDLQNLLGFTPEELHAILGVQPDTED
Method in brief: as §1

[5] = target: T4, SPDEF (Homo sapiens, UniProt O95238 1-335)
T4 sequence: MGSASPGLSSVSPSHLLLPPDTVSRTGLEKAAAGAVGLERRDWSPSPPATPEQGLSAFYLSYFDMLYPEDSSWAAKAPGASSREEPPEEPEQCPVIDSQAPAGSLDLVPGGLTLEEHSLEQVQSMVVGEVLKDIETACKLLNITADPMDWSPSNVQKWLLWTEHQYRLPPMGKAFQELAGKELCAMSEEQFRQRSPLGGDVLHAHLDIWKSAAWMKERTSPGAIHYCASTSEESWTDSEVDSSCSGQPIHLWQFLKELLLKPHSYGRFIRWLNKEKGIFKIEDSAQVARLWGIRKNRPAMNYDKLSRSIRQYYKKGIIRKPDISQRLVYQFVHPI
Method in brief: as §1

[6] = target: T5, ETV7 (Homo sapiens, UniProt Q9Y603 1-341)
T5 sequence: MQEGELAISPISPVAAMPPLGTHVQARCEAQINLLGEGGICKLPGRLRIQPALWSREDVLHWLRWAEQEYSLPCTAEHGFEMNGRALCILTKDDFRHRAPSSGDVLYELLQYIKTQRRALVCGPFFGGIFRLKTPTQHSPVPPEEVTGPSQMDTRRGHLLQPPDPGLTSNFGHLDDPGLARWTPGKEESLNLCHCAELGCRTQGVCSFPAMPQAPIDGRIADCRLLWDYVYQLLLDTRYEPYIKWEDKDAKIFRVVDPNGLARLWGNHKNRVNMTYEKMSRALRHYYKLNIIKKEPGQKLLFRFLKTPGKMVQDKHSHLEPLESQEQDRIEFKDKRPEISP
Method in brief: as §1

[7] = target: T6, ELF5 (Homo sapiens, UniProt Q9UKW6-2 1-255)
T6 sequence: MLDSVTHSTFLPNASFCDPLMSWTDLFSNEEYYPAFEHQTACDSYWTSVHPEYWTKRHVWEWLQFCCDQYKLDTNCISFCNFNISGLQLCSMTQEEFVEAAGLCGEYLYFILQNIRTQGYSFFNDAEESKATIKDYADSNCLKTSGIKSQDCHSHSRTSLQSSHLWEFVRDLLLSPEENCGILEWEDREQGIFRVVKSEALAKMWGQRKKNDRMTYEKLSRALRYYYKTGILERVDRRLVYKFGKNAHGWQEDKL
Method in brief: as §1

[8] = target: T7, ETV3 (Homo sapiens, UniProt P41162-2 1-143)
T7 sequence: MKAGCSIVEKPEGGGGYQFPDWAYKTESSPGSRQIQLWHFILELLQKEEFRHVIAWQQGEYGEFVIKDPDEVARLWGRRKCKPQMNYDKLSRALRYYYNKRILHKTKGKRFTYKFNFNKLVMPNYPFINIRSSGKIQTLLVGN
Method in brief: as §1

[9] = target: ETV6 (Homo sapiens, UniProt P41212 1-452)
ETV6, sequence (P41212 whole entry): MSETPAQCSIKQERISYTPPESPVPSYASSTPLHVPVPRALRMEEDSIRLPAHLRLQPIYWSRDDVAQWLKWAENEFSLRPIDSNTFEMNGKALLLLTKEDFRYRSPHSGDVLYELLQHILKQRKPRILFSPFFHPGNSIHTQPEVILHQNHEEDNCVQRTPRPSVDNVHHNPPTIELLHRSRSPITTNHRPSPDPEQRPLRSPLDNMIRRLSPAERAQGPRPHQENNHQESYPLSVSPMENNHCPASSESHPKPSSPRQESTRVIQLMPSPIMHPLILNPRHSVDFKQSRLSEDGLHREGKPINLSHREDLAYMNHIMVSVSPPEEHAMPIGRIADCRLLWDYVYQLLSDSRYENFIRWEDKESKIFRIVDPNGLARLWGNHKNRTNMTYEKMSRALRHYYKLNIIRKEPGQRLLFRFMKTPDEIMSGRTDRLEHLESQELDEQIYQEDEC
Method in brief: as §1

ETV1, sequence (P50549 whole entry, the tested form may be a part): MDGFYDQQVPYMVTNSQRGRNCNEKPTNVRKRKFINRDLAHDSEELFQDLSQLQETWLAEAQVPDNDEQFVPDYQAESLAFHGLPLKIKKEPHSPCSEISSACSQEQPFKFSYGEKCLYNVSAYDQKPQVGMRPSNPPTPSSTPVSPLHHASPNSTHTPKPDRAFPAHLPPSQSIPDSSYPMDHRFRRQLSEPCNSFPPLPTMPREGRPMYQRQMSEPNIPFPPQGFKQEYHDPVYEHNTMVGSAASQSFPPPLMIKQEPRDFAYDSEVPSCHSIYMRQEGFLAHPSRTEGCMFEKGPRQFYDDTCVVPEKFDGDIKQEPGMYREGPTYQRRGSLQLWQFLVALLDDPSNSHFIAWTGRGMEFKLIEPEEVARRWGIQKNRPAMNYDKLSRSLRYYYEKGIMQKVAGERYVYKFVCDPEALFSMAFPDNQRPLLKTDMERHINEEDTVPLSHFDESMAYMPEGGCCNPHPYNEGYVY

Q: How did the binding signal [1] turn out when CCCGAC was run?
A: The binding signal was 1.36 fold enrichment (6-mer frequency, TF over GST control).

Q: And the binding signal [2]?
A: The binding signal was 1.29 fold enrichment (6-mer frequency, TF over GST control).

Q: And the binding signal [3]?
A: The binding signal was 1.41 fold enrichment (6-mer frequency, TF over GST control).

Q: And the binding signal [4]?
A: Its binding signal is 1.27 fold enrichment (6-mer frequency, TF over GST control).

Q: What about the binding signal [5] of the same sequence?
A: Its binding signal is 1.44 fold enrichment (6-mer frequency, TF over GST control).

Q: And the binding signal [6]?
A: The binding signal was 1.37 fold enrichment (6-mer frequency, TF over GST control).

Q: And the binding signal [7]?
A: The binding signal was 1.38 fold enrichment (6-mer frequency, TF over GST control).

Q: What about the binding signal [8] of the same sequence?
A: Its binding signal is 1.25 fold enrichment (6-mer frequency, TF over GST control).

Q: What about the binding signal [9] of the same sequence?
A: The binding signal was 1.42 fold enrichment (6-mer frequency, TF over GST control).
